# From PubChem BioAssay (NCATS)
# Inconclusive results are not listed. The source made the active and inactive calls. Unless noted, no rule for the calls is given here.
# Legend:
# [1] = qHTS profiling of the MIPE4 collection as inhibitors of Plasmodium falciparum (3D7) proliferation (AID 743344);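 also: scaled between DMSO vehicle wells and 0.29 µM artemisinin as full inhibition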; conditions: P. falciparum 3D7 in erythrocytes, SYBR Green DNA fluorescence, 72 h; at 28.5 µM
# Method in brief: (§1)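 Parasite DNA was quantified by SYBR Green I fluorescence (ex 485, em 535 nm) after overnight lysis in saponin/Triton buffer at room temperature. Cultures at 0.3% parasitemia and 2.5% hematocrit were first exposed to compound for 72 h at 37 C; signals were normalised to artemisinin (0.29 uM) and vehicle wells.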
# [2] = qHTS profiling of the MIPE4 collection as inhibitors of Plasmodium falciparum (DD2) proliferation (AID 743345); conditions: P. falciparum Dd2 in erythrocytes, SYBR Green DNA, 72 h; at 28.5 µM unless noted
# Method in brief: as §1
# [3] = qHTS profiling of the MIPE4 collection as inhibitors of Plasmodium falciparum (DD2) proliferation (Rep 2) (AID 743346); conditions: P. falciparum Dd2 in erythrocytes, SYBR Green DNA, 72 h; at 28.5 µM
# Method in brief: as §1
# [4] = qHTS profiling of the MIPE4 collection as inhibitors of Plasmodium falciparum (HB3) proliferation (AID 743347);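 also: plate controls were DMSO vehicle wells for no effect and artemisinin wells for full effect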; conditions: P. falciparum HB3 in erythrocytes, SYBR Green DNA, 72 h; at 28.5 µM
# Method in brief: as §1
# [5] = High-throughput drug toxicity screening in the BPDCN cell line Cal-1 (AID 1224825); conditions: Cal-1 BPDCN cell viability, qHTS; at 45.8 µM (top of the series)
# Method in brief: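 Viability of the BPDCN line Cal-1 is measured as ATP-based luminescence (CellTiter-Glo) following 48 h incubation with compounds. Percent activity uses DMSO-treated wells as 100% and 9.2 uM bortezomib as 0%.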
# [6] = qHTS assay for measurement of the activity of small molecule inhibitors on Zika virus induced Caspase-3 activity in human iPSC derived neural progenitor cells (hNPCs) (AID 1224857; active = well fitted inhibition curve with a large enough effect; also: nearly all actives have a fitted effect of over 65% in size; also: potency is read from the fitted curve at half-maximal effect); conditions: hNPCs ZIKV-induced caspase-3/7, Caspase-Glo luminescence, 6 h; series mostly up to 45.7 µM
# Method in brief: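 Pretreat hNPCs with compound 1 h; infect ZIKV 2 FFU/cell; 6 h 37 C, 5% CO2; Caspase-Glo 3/7, 30 min RT; luminescence; normalize to no-virus and virus-only wells.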
# [7] = qHTS assay for measurement of the activity of small molecule inhibitors on Zika virus induced Caspase-3 activity in human astrocytoma cells (AID 1224859; active = well fitted inhibition curve with a large enough effect; also: potency is read from the fitted curve at half-maximal effect); conditions: SNB-19 ZIKV-induced caspase-3/7, luminescence, 6 h; series mostly up to 45.7 µM
# Method in brief: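 Human SNB-19 astrocytoma cells in RPMI 1640 with 10% FBS receive compound one hour ahead of Zika virus at 2 FFU/cell. After 6 h infection, caspase-3/7 activity is detected by Caspase-Glo luminescence.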
# [8] = qHTS Screen of the MIPE 4.0 Collection Against Ewings Sarcoma (TC71) (AID 1259253; active = well fitted inhibition curve with a large enough effect; also: nearly all actives have a fitted effect of over 40% in size; also: potency is read from the fitted curve at half-maximal effect); conditions: TC71 Ewing sarcoma viability, CellTiter-Glo, 48 h; series mostly up to 45.8 µM
# Method in brief: (§2)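 Here, cells in 5% FBS RPMI were exposed for two days (48 h) to compound dilutions added four hours after plating. ATP-based CellTiter-Glo luminescence measured viability, normalized to vehicle and no-cell blanks.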
# [9] = qHTS Screen of the MIPE 4.0 Collection Against Ewings Sarcoma (RDES) (AID 1259252; active = well fitted inhibition curve with a large enough effect; also: nearly all actives have a fitted effect of over 35% in size; also: potency is read from the fitted curve at half-maximal effect); conditions: RD-ES Ewing sarcoma viability, CellTiter-Glo, 48 h; series mostly up to 45.8 µM
# Method in brief: as §2
SMILES,"parasite growth, % of DMSO control [1]","parasite growth remaining, % of DMSO control (lower = more inhibition) [2]","parasite growth, % of control (lower = inhibition) [3]","growth, % of control [4]",viability (% of control) [5],Potency [6],Potency [7],Potency [8],Potency [9]
CN1CCN(c2ccc([N+](=O)[O-])c3no[n+]([O-])c23)CC1,77.4%,95.3%,86.4%,99.7%,4.53%,inactive,inactive,23.5 µM (active),
C[C@@H](N)Cc1cnc[nH]1,,,,,,inactive,inactive,,
C[C@]12CC[C@H]3[C@@H](CCC4=CC(=O)CC[C@@]43C)[C@H]1CC[C@H]2O,78.5%,90.8%,93.2%,86.3%,101%,inactive,inactive,inactive,inactive
CN(C)NC(=O)CCC(=O)O,91.1%,101%,141%,106%,96.3%,inactive,inactive,,26.4 µM (active)
C[C@]12COC(=O)C[C@@H]1CC[C@@H]1[C@H]2CC[C@@]2(C)[C@H]1CC[C@]2(C)O,89.9%,96.6%,93%,93.7%,111%,inactive,inactive,,
C=C[C@@H]1CN2CCC1C[C@@H]2[C@@H](O)c1ccnc2ccccc12 (some centres undefined),15.2%,21.4%,45.8%,17.3%,93.3%,inactive,inactive,18.7 µM (active),16.6 µM (active)
c1ccc2c(CN3CCNCC3)cccc2c1,85.3%,53.1%,43.2%,109%,99%,inactive,inactive,inactive,inactive
CCCN1CCO[C@@H]2c3cc(O)ccc3OC[C@@H]21,98.1%,99.7%,91%,77.3%,16.6%,inactive,inactive,inactive,inactive
COc1ccc(N(C(=O)Oc2c(C)cccc2C)c2ccnc(Nc3ccc(N4CCN(C)CC4)cc3)n2)c(OC)c1,5.18%,6.94%,20.9%,9.74%,13.7%,inactive,inactive,2.35 µM (active),1.87 µM (active)
CN[C@@H]1C[C@@H](c2ccc(Cl)c(Cl)c2)c2ccccc21,,,,,,inactive,inactive,,
O=S(=O)(CC1CS1)c1ccc(Oc2ccccc2)cc1 (centres undefined),94.4%,104%,73.8%,106%,3.02%,,inactive,,
C[C@](O)(COc1ccc(C#N)cc1)C(=O)Nc1ccc(C#N)c(C(F)(F)F)c1,6.31%,92.3%,20.8%,9.27%,99.4%,inactive,inactive,,inactive
CCCC[N+]1(C)[C@H]2CC(OC(=O)[C@H](CO)c3ccccc3)C[C@H]1[C@H]1O[C@H]12 (some centres undefined),98.9%,100%,86.4%,52.3%,120%,inactive,inactive,inactive,inactive
COc1ccc(CC2NCCc3cc(OC)c(OC)cc32)cc1OC (centres undefined),85.9%,85.6%,55.8%,90.4%,102%,inactive,inactive,,23.5 µM (active)
CCOC(=O)c1cncn1[C@H](C)c1ccccc1,46.8%,98%,70.6%,67.6%,105%,inactive,inactive,inactive,
CCN1C[C@]2(OC(=O)c3ccccc3NC(C)=O)CC[C@H](OC)[C@@]34[C@H]5CC6[C@@H](OC)C[C@](O)(C(C[C@@H]23)[C@@H]14)[C@@]5(O)[C@@H]6OC,97%,94%,72.6%,85.8%,108%,inactive,inactive,inactive,inactive
CC(C)(O)C(=O)Nc1ccc([N+](=O)[O-])c(C(F)(F)F)c1,82.8%,97.4%,70.6%,79%,14.7%,inactive,inactive,23.5 µM (active),14.8 µM (active)
NC1CC1c1ccccc1 (centres undefined),95.6%,17.6%,105%,109%,95.2%,inactive,inactive,inactive,
Clc1ccc(C(c2ccc(Cl)cc2)n2cc[n+](CC(OCc3ccc(Cl)cc3Cl)c3ccc(Cl)cc3Cl)c2)cc1 (centres undefined),,,,,,inactive,,,
O=C1C=CC[C@@H]2[C@H]3CCCN4CCC[C@@H](CN12)[C@@H]34,101%,99.7%,86.7%,97.5%,120%,4.69 µM (active),3.32 µM (active),,
O=C(N[C@@H](COc1ccc2[nH]c(=O)[nH]c2c1)c1ccccc1)c1cccn(Cc2ccc(F)c(F)c2)c1=O,50.5%,85.6%,75.9%,63.1%,36.8%,inactive,inactive,,23.5 µM (active)
Cc1c(C(=O)c2cccc3ccccc23)c2cccc3c2n1[C@H](CN1CCOCC1)CO3,15.4%,47.9%,48.7%,13.4%,40%,inactive,inactive,26.4 µM (active),
CC(C)[C@H]1CN[C@H](C(=O)O)[C@H]1CC(=O)O,,,,,,inactive,,,
CN1C2CCC1CC(OC(=O)c1cc(Cl)cc(Cl)c1)C2 (centres undefined),,,,,,inactive,inactive,,
Clc1cnc(Oc2ccc(Oc3ncc(Cl)cc3Cl)cc2)c(Cl)c1,,,,,,inactive,inactive,,
CC(N[C@H]1C[C@H]1c1ccccc1)c1ccc2c(c1)OCCO2 (some centres undefined),90.6%,74.9%,64.1%,60.1%,96.1%,inactive,inactive,,
O=c1[nH]c2ccccc2n1C1CCN(Cc2ccc(-c3[nH]c4cc5ncnc5cc4nc3-c3ccccc3)cc2)CC1,4.63%,6.7%,14.2%,4.58%,3.61%,inactive,inactive,20.9 µM (active),23.5 µM (active)
C[N+]1(C)C2CC(OC(=O)[C@H](CO)c3ccccc3)CC1C1OC12 (some centres undefined),,,,,,inactive,,,
CC[C@@H]1C(=O)OC[C@@H]1Cc1cncn1C,,,,,,inactive,,,
